These results are taken from PubChem BioAssay.

Unmarked numbers belong to inactive results. For some of these results: Entries with a potency or affinity are not part of this list. The source made the active and inactive calls. Unless noted, no rule for the calls is given here.

Assay [1] can be described thus: antimalarial activity against Dd2 strain (AID 2302;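 active = growth inhibition above 50% at the single 2 µM test dose, taken to imply half-maximal potency below 2 µM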;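 also: 0% = DMSO untreated growth and 100% = chloroquine plus artemisinin killed control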). To be noted: P. falciparum Dd2 in RBCs, LDH growth readout, 72 h; at 2 µM; active compounds read high.
Assay [2] in a line: HepG2 cytotoxicity, primary screen, cytotoxicity control for P. falciparum antimalarial project, cell-based, ATP luminescence (AID 2303;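 active = inhibition above 50%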;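 also: 0% = DMSO wells and 100% = digitonin-killed cells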). The conditions noted are these: HepG2 viability, 24-48 h, at 10 µM, active compounds read high.
Assay [3] deals with L-lactate dehydrogenase (Plasmodium falciparum (isolate CDC / Honduras)) (UniProt Q27743). In words: PfLDH activity inhibition – cell lysate, 3D7 strain, counter-screen for P. falciparum growth inhibition project (AID 2304).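 Also: 0% = vehicle and 100% = reference inhibitor.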 The conditions noted are these: P. falciparum 3D7 crude extract, LDH APAD/NBT absorbance; at 2 µM; active compounds read high. On the technique in general: The purpose of a counterscreen is to sort out artefacts and off-target activity.
Sequence of L-lactate dehydrogenase (Plasmodium falciparum (isolate CDC / Honduras)) (Q27743 whole entry, looked up): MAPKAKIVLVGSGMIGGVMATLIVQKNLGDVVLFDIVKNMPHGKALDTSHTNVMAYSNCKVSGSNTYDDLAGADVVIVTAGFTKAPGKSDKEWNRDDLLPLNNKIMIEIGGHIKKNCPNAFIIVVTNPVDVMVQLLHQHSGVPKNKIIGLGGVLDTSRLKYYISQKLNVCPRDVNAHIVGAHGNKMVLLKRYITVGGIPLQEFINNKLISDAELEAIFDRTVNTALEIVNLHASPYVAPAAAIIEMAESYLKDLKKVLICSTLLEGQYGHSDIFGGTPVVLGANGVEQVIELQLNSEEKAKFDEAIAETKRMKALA

Assay [4] can be described thus: inhibition of 3D7 malaria parasite growth – strain 3D7 (AID 2306).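 Also: 0% = DMSO wells and 100% = chloroquine plus artemisinin control wells.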 To be noted: P. falciparum 3D7 erythrocytic growth, LDH absorbance, 72 h; at 2 µM; active compounds read high.
Assay [5] concerns the target Calcium-dependent protein kinase 1 (Plasmodium falciparum (isolate 3D7)) (UniProt P62344). In words: PfCDPK1 kinase inhibitors, biochemical, TCAMS library (AID 1159585; cut-off not given, nearly all actives have IC50 up to about 0.98 µM;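 also: inhibitors leave more ATP so luminescence rises with inhibition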). The conditions noted are these: recombinant PfCDPK1, Kinase-Glo ATP depletion luminescence. A general note: In Kinase-Glo more light means more ATP remaining.
Assay [6] deals with Plasmodium falciparum protein kinase 6 (PK6, PF3D7_1337100) (UniProt Q8IDW1). As to the kind of experiment: PfPK6 kinase inhibitors, biochemical, TCAMS library (AID 1159586). The conditions noted are these: recombinant PfPK6, Kinase-Glo ATP depletion luminescence.
Sequence of Plasmodium falciparum protein kinase 6 (PK6, PF3D7_1337100) (Q8IDW1 1-305): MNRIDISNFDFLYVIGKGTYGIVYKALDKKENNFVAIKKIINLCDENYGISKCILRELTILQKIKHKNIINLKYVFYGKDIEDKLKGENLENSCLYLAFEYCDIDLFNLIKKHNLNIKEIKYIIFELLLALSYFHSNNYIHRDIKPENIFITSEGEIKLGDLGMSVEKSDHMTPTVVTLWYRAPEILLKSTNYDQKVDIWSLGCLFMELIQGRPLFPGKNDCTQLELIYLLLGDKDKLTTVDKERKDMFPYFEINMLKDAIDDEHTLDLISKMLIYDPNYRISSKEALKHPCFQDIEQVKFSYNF
For assay [7], the target named is Protein kinase 7 (PK7), Plasmodium falciparum 3D7 (PF3D7_0213400) (UniProt Q7YTF7). In words: inhibition of Plasmodium PK7 catalytic activity – biochemical, TCAMS antimalarial set, Kinase-Glo luminescence (AID 1159587). The conditions noted are these: recombinant PfPK7, Kinase-Glo ATP depletion luminescence.
Sequence of Protein kinase 7 (PK7), Plasmodium falciparum 3D7 (PF3D7_0213400) (Q7YTF7 1-343): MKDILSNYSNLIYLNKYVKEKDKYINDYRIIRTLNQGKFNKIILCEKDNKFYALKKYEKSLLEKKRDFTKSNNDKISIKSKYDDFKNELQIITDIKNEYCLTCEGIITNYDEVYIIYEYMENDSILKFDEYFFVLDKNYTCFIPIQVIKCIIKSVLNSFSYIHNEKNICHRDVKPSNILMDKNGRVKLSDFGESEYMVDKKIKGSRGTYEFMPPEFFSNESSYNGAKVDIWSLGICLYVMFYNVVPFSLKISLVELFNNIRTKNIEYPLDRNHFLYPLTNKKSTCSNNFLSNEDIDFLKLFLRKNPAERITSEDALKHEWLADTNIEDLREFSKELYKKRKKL
The target of assay [8] is Calcium-dependent protein kinase 4 (Plasmodium falciparum (isolate 3D7)) (UniProt Q8IBS5). As to the kind of experiment: PfCDPK4 kinase inhibitors, biochemical, TCAMS library (AID 1159588; cut-off not given, nearly all actives have IC50 up to about 0.91 µM). To be noted: recombinant PfCDPK4, Kinase-Glo ATP depletion luminescence.
Sequence of Calcium-dependent protein kinase 4 (Plasmodium falciparum (isolate 3D7)) (Q8IBS5 whole entry, looked up): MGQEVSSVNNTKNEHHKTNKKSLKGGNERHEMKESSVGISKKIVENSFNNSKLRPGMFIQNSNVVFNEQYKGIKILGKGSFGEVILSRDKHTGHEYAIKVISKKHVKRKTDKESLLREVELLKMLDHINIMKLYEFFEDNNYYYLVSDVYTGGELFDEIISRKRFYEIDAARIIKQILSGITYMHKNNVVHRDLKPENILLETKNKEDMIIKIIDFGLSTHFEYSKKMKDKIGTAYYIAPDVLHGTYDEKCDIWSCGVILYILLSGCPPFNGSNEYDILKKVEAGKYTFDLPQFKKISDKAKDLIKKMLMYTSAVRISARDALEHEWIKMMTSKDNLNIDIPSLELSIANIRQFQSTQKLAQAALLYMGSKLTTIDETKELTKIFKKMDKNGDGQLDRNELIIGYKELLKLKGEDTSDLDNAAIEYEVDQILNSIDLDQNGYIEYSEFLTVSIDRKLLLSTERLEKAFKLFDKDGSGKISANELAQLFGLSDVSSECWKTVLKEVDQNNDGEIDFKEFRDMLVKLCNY

Sequence of Calcium-dependent protein kinase 1 (Plasmodium falciparum (isolate 3D7)) (P62344 whole entry, looked up): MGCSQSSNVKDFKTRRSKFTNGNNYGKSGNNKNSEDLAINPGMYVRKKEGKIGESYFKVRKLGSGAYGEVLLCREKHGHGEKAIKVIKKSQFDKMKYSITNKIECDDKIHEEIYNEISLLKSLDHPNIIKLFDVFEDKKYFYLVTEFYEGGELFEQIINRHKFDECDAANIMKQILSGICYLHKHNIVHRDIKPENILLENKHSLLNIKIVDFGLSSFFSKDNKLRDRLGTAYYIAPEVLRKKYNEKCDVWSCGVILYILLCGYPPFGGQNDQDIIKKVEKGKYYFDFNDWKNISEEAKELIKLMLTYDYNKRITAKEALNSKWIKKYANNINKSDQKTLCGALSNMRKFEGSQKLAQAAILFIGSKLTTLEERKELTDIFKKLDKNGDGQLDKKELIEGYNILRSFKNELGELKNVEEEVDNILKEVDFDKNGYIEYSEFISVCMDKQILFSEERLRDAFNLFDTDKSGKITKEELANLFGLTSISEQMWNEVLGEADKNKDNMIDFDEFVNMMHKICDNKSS

Consider `O=C(Nc1cc(C(F)(F)F)ccc1-n1cncn1)C1(c2ccccc2)CC1`, for which the growth inhibition in assay [1] and in assay [4] was 100% (active) throughout. Also, the figures for the inhibition in assay [2] and in assay [3] were 11% and 3%, respectively. The outcome in assay [5], in assay [6], in assay [7] and in assay [8] was inactive.

For `N#Cc1ccc(N2CCN(C(=O)c3cccc(-c4noc(C(F)(F)F)n4)c3)CC2)nc1`, the growth inhibition in assay [1] was 58% (active); in assay [4], 84% (active). Moreover, the inhibition (as a rule, the change of the read-out against control, counted positive when it falls) in assay [2] is 18%; in assay [3], 3%. Moreover, the result in assay [5], in assay [6], in assay [7] and in assay [8] was inactive.

In the case of `O=C(Nc1ccc(-c2cccc(-c3nc4ccccc4[nH]3)c2)cc1)Nc1ccsc1`, the growth inhibition is 90% (active) in assay [1] and 101% (active) in assay [4]. Moreover, the inhibition is 56% (active) in assay [2] and -7% in assay [3]. Also, the outcome in assay [5], in assay [6], in assay [7] and in assay [8] was inactive.

Take `CS(=O)(=O)c1ccc(-c2cnc(N)c(-c3ccc(O)cc3)c2)cc1`: the results for the growth inhibition in assay [1] and in assay [4] were 94% (active) and 84% (active), respectively. Besides, the results for the inhibition in assay [2] and in assay [3] were 38% and 2%, respectively. The result in assay [5], in assay [6], in assay [7] and in assay [8] was inactive.

`Cc1cccc2[nH]c(-c3ccc(-c4cccc(CNCCc5ccncc5)c4)cc3)nc12`: the growth inhibition in assay [1] is 95% (active); in assay [4], 101% (active). Besides, the figures for the inhibition in assay [2] and in assay [3] were 28% and 2%, respectively. Moreover, the result in assay [5], in assay [6], in assay [7] and in assay [8] was inactive.

Turning to `CCC(CCON1C(N)=NC(N)=NC1(C)C)c1ccc(Cl)cc1` (stereo not given), the growth inhibition in assay [1] is 95% (active); in assay [4], 94% (active). Further, the inhibition in assay [2] is 66% (active); in assay [3], 1%. Further, the outcome in assay [5], in assay [6], in assay [7] and in assay [8] was inactive.

In the case of `Cc1cccc2[nH]c(-c3cccc(-c4cccc(CNCc5cccc(N)c5)c4)c3)nc12`, the figures for the growth inhibition in assay [1] and in assay [4] were 73% (active) and 101% (active), respectively. The inhibition is 14% in assay [2] and 1% in assay [3]. Besides, the result in assay [5], in assay [6], in assay [7] and in assay [8] was inactive.

On to `FC(F)(F)c1cc(Nc2ccc(Oc3ccccc3)cc2)c2cc(-c3ccncc3)ccc2n1`, for which the growth inhibition is 70% (active) in assay [1] and 102% (active) in assay [4]. In addition, the inhibition in assay [2] was -12%; in assay [3], -2%. Besides, the outcome in assay [5], in assay [6], in assay [7] and in assay [8] was inactive.

Take `COc1cc2nc(N3CCC(CNC(=O)c4ccc(-c5ccc(C#N)cc5C)cc4)CC3)nc(N)c2cc1OC`: the growth inhibition is 99% (active) in assay [1] and 101% (active) in assay [4]. Also, the results for the inhibition in assay [2] and in assay [3] were 28% and -4%, respectively. For the same compound, the result in assay [5], in assay [6], in assay [7] and in assay [8] was inactive.

On to `CCOc1ccc(Nc2nc(N)c3ccccc3n2)cc1`, for which the growth inhibition in assay [1] is 6%; in assay [4] it was 90% (active). The inhibition in assay [2] was 28%; in assay [3] it was 2%. Besides, the result in assay [5], in assay [6], in assay [7] and in assay [8] was inactive.

Consider `O=C(/C=C/c1ccc(Cl)c(Cl)c1)NCCCCCCN1CCN(C(=O)Nc2ccc(F)c(Cl)c2)CC1`, for which the values for the growth inhibition in assay [1] and in assay [4] were 2% and 86% (active), respectively. Moreover, the inhibition in assay [2] is 40%; in assay [3], -7%. In addition, the result in assay [5], in assay [6], in assay [7] and in assay [8] was inactive.

As to `CN1CCC(N2CCN(Cc3ccc(-c4ccc(-c5nc6ccc(F)cc6[nH]5)s4)cc3)CC2)CC1`, the growth inhibition in assay [1] and in assay [4] was 100% (active) each time. The inhibition in assay [2] was 62% (active); in assay [3] it was 3%. For the same compound, the outcome in assay [5], in assay [6], in assay [7] and in assay [8] was inactive.

Regarding `CN(C)c1ccc(-c2ccc(C(=O)NC3CCN(Cc4ccccc4)CC3)s2)cc1`, the growth inhibition in assay [1] is 10%; in assay [4] it was 92% (active). Besides, the inhibition is 20% in assay [2] and -3% in assay [3]. Further, the outcome in assay [5], in assay [6], in assay [7] and in assay [8] was inactive.

For the compound `CCOC(=O)c1cc(C(=O)OC)c2ccccn12`, the values for the growth inhibition in assay [1] and in assay [4] were 2% and 97% (active), respectively. Moreover, the figures for the inhibition in assay [2] and in assay [3] were 44% and -2%, respectively. In addition, the result in assay [5], in assay [6], in assay [7] and in assay [8] was inactive.

In the case of `CC(=O)Nc1ccccc1OCc1cc2cc(C(=O)N3CCC(N4C(=O)OCc5ccccc54)CC3)ccc2o1`, the growth inhibition was 98% (active) in assay [1] and 99% (active) in assay [4]. In addition, the inhibition in assay [2] was 34%; in assay [3] it was -2%. Moreover, the result in assay [5], in assay [6], in assay [7] and in assay [8] was inactive.

For the compound `Clc1ccc(-c2cc3c(NCc4ccncc4)nccc3s2)cc1`, the figures for the growth inhibition in assay [1] and in assay [4] were 8% and 98% (active), respectively. The inhibition is 26% in assay [2] and -1% in assay [3]. The result in assay [5], in assay [6], in assay [7] and in assay [8] was inactive.

As for `CN1CCCc2cc(NC(=O)C=Cc3ccc(-c4ccc(F)cc4F)o3)ccc2C1`, the growth inhibition is 27% in assay [1] and 90% (active) in assay [4]. Further, the values for the inhibition in assay [2] and in assay [3] were 5% and 4%, respectively. Also, the outcome in assay [5], in assay [6], in assay [7] and in assay [8] was inactive.

As for `O=C(/C=C/c1ccc(Cl)c(Cl)c1)N1CCC(CCN2CCC(c3c[nH]c4ccncc34)CC2)CC1`, the results for the growth inhibition in assay [1] and in assay [4] were 70% (active) and 101% (active), respectively. The results for the inhibition in assay [2] and in assay [3] were 13% and 2%, respectively. In addition, the result in assay [5], in assay [6], in assay [7] and in assay [8] was inactive.

Regarding `CC(C)N1CCN(c2ccc(OCCCCN3CCN(c4cccc(Cl)c4Cl)CC3)c(C(F)(F)F)c2)CC1`, the growth inhibition was 28% in assay [1] and 101% (active) in assay [4]. Besides, the inhibition was 64% (active) in assay [2] and 4% in assay [3]. Besides, the result in assay [5], in assay [6], in assay [7] and in assay [8] was inactive.

Consider `CN(C)CCNC(=O)c1ccc2c(c1)n(C1CCN(S(=O)(=O)c3ccc(-c4ccccc4)cc3)CC1)c(=O)n2CC1CCCCC1`, for which the growth inhibition in assay [1] is 66% (active); in assay [4], 100% (active). For the same compound, the inhibition in assay [2] is 47%; in assay [3] it was -2%. Besides, the result in assay [5], in assay [6], in assay [7] and in assay [8] was inactive.
